Laboratory results reported in PubChem BioAssay AID504773 (Broad Institute, 2011).
Results with a measured potency or affinity are listed apart. Activity calls are given as the source filed them.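 How the source made its calls: active means polarization signal falls with dose and the fitted half-maximal concentration is at or below ten times the sample's top valid dose; inconclusive means flat curve at 30 to 70% inhibition, or poor fit; inactive means signal rises, flat within 30%, or potency beyond limit.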

The molecules below were run against Golgi-associated PDZ and coiled-coil motif-containing protein (Homo sapiens) (UniProt Q9HD26) (assay: CAL PDZ peptide-binding inhibitors, dose response, biochemical, fluorescence polarization, Cerulean-tagged CAL PDZ, cherry-picks (AID 504773)). Conditions: 1 h; series mostly up to 50 µM.

outcome, inactive:
Cc1ccc(CN2CCN(Cc3nc4ccccc4nc3C)CC2CCO)cc1 (configuration not stated)
COc1ccc(N2CCN(C(=O)c3cccc4nc(C)oc34)CC2)cc1
Cc1[nH]c2ccccc2c1C(=O)CSc1nc2ncc(Cl)cc2[nH]1
O=C(NCC1CCCO1)c1cn(-c2ccccc2)nc1-c1ccc(F)cc1 (configuration not stated)
CC(=O)Nc1cc(NC(C)=O)cc(C(=O)OCC(=O)Nc2ccc(S(=O)(=O)NC3=NCCCCC3)cc2)c1
C/C(=N/N1CCN(c2ccccn2)CC1)c1ccc([N+](=O)[O-])cc1
CNC(=O)c1nnn(Cc2ccccc2)c1NC(C)=O
CCOC(=O)NC(=O)COC(=O)CCCSc1nc2ccccc2s1
O=C(/C=C/c1cccs1)Nc1scc(-c2ccccc2)c1C(=O)O
Oc1ccc(C=Nc2cccc3ccccc23)c(O)c1
Cc1nc(N)c(CC(Br)CBr)c(Cl)n1 (configuration not stated)
CS(=O)(=O)c1ccc2nc(NC(=O)CN3C(=O)C4CC=CCC4C3=O)sc2c1 (configuration not stated)
CCC(=O)c1cn(CC(=O)Nc2cccc(C)c2C)c2ccccc12
O=C(O)CC1(CC(=O)Nc2ccc(Br)cc2)CCCCC1
COc1ccc(C(=O)NC2(C(F)(F)F)C(=O)Nc3c2c(=O)[nH]c(=O)n3CCc2ccc(OC)c(OC)c2)cc1 (configuration not stated)
Cn1c(CNC(=O)OC(C)(C)C)n[nH]c1=S
Cc1nc(Cl)sc1C(=O)Nc1cc(F)cc(F)c1
Cc1nn(C)c(C)c1S(=O)(=O)N1CCC(CO)(CC2CCCCO2)CC1 (configuration not stated)
CC(=O)N1CCN(c2ccc(NC(=O)c3cccc(Cl)c3Cl)cc2)CC1
CC1Cc2ccccc2N1C(=O)CNc1ccccc1N1CCCCC1 (configuration not stated)
O=C(OCC(=O)N1CCc2ccccc2C1)c1cccnc1Cl
O=C(Nc1nc2ccccc2[nH]1)c1cc2ccccc2o1
CC1CCCCC1NCC(=O)NCc1ccc(F)cc1 (configuration not stated)
CCN(CC)Cc1c(O)ccc2c1O/C(=C\C=C\c1ccccc1)C2=O
Cc1ccc(NC(=O)CN(C)C(=S)NC2CC2)cc1
O=C(NCc1cccnc1)c1ccc(Cn2c(=S)[nH]c3ccc(Br)cc3c2=O)cc1
O=C(CCc1nc(-c2ccc(Cl)cc2)no1)NC1CCCCC1
COC(=O)c1ccccc1NC(=O)n1cc(C)cn1
O=C(COC(=O)c1ccc(Cl)nc1)Nc1ccc(N2CCCCC2)cc1
O=C(NC12CC3CC(CC(C3)C1)C2)c1ccco1
CCCn1cnc2c(SCCc3ccccc3)nc(N)nc21
COc1ccc(C(C)=O)cc1COC(=O)CNC(=O)c1ccccc1F
Cc1ccc2nc(NC(=O)COC(=O)c3ccncc3)sc2c1
Cc1ccc(C(=O)NC(=S)N2CCN(c3cc(C)ccc3C)CC2)cc1
Nc1nc2ccccc2cc1S(=O)(=O)c1ccccc1
Cc1ccc(-c2[nH]c3ccccc3c2SCCN)cc1
O=C1c2ccccc2C(O)N1c1ccccc1 (configuration not stated)
